HSF-1 act: increases HSF-1 driven luciferase reporter signal. NIH3T3-HGL HSF-1 luciferase reporter, MG132, 8 h; 100% = twice DMSO control signal. activation, % at 9 µM. 300,000 compounds, 1.7% hits;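 active = mean replicate activation of at least 50% with a set share of replicates each reaching 50%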;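 also: 0% = median of the neutral control wells and 100% = twice that signal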
HSF1 inhib: HSF1 inhibition | activity change, negative = inhibition, % at 7.5 µM (by protocol) | NIH3T3-HGL HSE-luciferase, MG132-induced, luminescence 8 h; stronger effect = lower value | 300,000 compounds, 0.77% hits | AID 2098;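 active = more than half of replicate wells show activity change below -50%, luminescence cut by over half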;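 also: luciferase reports HSF-1 transcriptional activity via heat shock element; 0% = median of DMSO wells and -100% = zero luminescence signal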
S1P3 antagonist: antagonists of human S1P3 receptor; Q99500; CHO S1P3 NFAT-BLA reporter, FRET fluorescence, antagonist mode; inhibition, % at 4.98 µM; 170,000 compounds, 0.27% hits;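 active = inhibition above the plate cutoff, the mean inhibition of test wells on that plate plus 3 SD, cut at about 28% in these data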;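 also: cells challenged with S1P at its EC80 of 0.8 µM; blue over green emission ratio from cleaved BLA substrate after 4 h stimulation; 0% = S1P-stimulated wells and 100% = unstimulated DMSO-only wells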
Hsp70 act: switches on Hsp70 transcription. HeLa Hsp70 promoter luciferase reporter, luminescence; scaled: vehicle 0, proteasome-inhibitor control 100%. activation, % at 10 µM. 200,000 compounds, 0.04% hits. AID 1203;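 active = activation above the mean across all tested compounds plus 3 SD, cutoff set per campaign, cut at about 5.5% in these data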;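 also: 100% = MG132 at 30 µM as the positive control and 0% = DMSO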
S1P4 antag: human S1P4 receptor antagonism; 220,000 compounds, 0.26% hits; inhibition, % at 4.98 µM; S1P4-expressing cells, antagonist mode, reporter read-out; O95977; in the data active = inhibition above about 29%;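 also: 0% = wells stimulated with agonist and 100% = vehicle wells without agonist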
Target sequence (O95977 whole entry, looked up): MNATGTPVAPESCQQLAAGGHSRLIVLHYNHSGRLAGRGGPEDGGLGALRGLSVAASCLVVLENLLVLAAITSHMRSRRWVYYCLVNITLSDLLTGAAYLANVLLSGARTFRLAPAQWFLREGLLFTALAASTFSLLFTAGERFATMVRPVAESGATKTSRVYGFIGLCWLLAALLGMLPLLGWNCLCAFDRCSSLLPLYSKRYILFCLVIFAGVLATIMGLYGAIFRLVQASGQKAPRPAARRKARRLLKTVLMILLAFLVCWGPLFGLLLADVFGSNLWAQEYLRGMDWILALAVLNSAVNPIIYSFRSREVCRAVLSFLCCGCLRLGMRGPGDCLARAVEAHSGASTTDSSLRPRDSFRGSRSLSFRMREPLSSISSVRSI
S1P4 agonist: agonists of human S1P4 receptor; 220,000 compounds, 0.35% hits; activation, % at 4.98 µM; AID 1509; O95977; S1P4-expressing cell line, agonist reporter assay; in the data active = activation above about 11%;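 also: 0% = DMSO vehicle and 100% = reference agonist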
Starred values were filed as active, the others as inactive. Shown are actives, neighbours in structure and some others; about 2.9% of the full set was active somewhere.

Results for CCCOc1ccc(/C(O)=C2/C(=O)C(=O)N(CCN(C)C)C2c2ccncc2)cc1 (stereo unspecified) ?
Hsp70 act: -0.3; S1P4 antag: -2.8; S1P4 agonist: 36.2*

How did Cc1ccc(OCCCCn2cnc3ccccc32)cc1 do in these assays?
HSF-1 act: -79.2; HSF1 inhib: -78.5*; S1P3 antagonist: -22.4; Hsp70 act: -0.2; S1P4 antag: -7.1; S1P4 agonist: 0.3

How did COc1ccc(C2C(C#N)=C(N)Nc3nc4ccccc4n32)cc1 (stereo unspecified) do in these assays?
HSF-1 act: 52.8*; HSF1 inhib: 30.8; S1P3 antagonist: 4.3; Hsp70 act: -0.4; S1P4 antag: -15.2; S1P4 agonist: -0.4

What do the screens show for `CC1=CCC(C(=O)O)C(C(=O)NC2CCCCC2)C1` (stereo unspecified)?
HSF-1 act: -29.8; HSF1 inhib: -9.7

How did O=C1c2cccc3c([N+](=O)[O-])ccc(c23)C(=O)N1O do in these assays?
HSF-1 act: 51.8*; HSF1 inhib: 28.5

What do the screens show for `Cc1cccc(CCNS(=O)(=O)c2ccc3c(c2)CCN3C(=O)CCC(=O)O)c1`?
HSF-1 act: -5.7; HSF1 inhib: -4.3

How did C/C(=N\NC(=O)c1cccc(Br)c1)c1cccc(NC(=O)c2ccc(C)o2)c1 do in these assays?
HSF-1 act: -5.4; HSF1 inhib: 10.2; Hsp70 act: -0.3; S1P4 antag: 0.9; S1P4 agonist: 0.9

How did COc1ccc(Nc2nc(Nc3ccc(OC)cc3)nc(-n3[nH]c(=O)c(C)c3C)n2)cc1 do in these assays?
HSF-1 act: -64.1; HSF1 inhib: -62.5*; Hsp70 act: 0.5; S1P4 antag: 1.2; S1P4 agonist: -0.4

How did CC(C(=O)NC1CC(C)(C)NC(C)(C)C1)c1ccc([N+](=O)[O-])cc1 (stereo unspecified) do in these assays?
HSF-1 act: -62.4; HSF1 inhib: -58.7*; S1P3 antagonist: 3.2; Hsp70 act: 0.0; S1P4 antag: -5.0; S1P4 agonist: 0.7

Results for COc1ccc(-c2csc(/C(C#N)=C\c3cccc([N+](=O)[O-])c3)n2)cc1 ?
HSF-1 act: 24.3; HSF1 inhib: -4.7; S1P3 antagonist: -4.0; Hsp70 act: -0.5; S1P4 antag: -5.5; S1P4 agonist: 0.3

What do the screens show for `COC(=O)c1c(NC(=O)c2ccc([N+](=O)[O-])o2)sc2c1CCN(C(C)C)C2`?
HSF-1 act: 169.4*; HSF1 inhib: 110.0

How did O=C(C1=NN(c2ccccc2)C2C(=O)N(c3cccc(Cl)c3)C(=O)C12)c1ccccc1 (stereo unspecified) do in these assays?
S1P3 antagonist: 28.4*; Hsp70 act: -0.2; S1P4 antag: 2.6; S1P4 agonist: -3.4

Results for CC(OC(=O)c1ccc2c(c1)S(=O)(=O)c1ccccc1C2=O)C(N)=O (stereo unspecified) ?
HSF-1 act: -11.1; HSF1 inhib: -3.2

Results for O=C(NC(=S)NC1CCCCC1)c1ccc(F)cc1 ?
HSF-1 act: 20.8; HSF1 inhib: 22.4

How did N#C/C(=C/c1ccc(N2CCCCC2)o1)c1cccc(F)c1 do in these assays?
HSF-1 act: 172.1*; HSF1 inhib: 127.8; Hsp70 act: 0.1; S1P4 antag: -4.6; S1P4 agonist: 2.1

Results for CC(C)(C)NC(=O)CN(C(=O)CCC(=O)Nc1nccs1)c1ccc2c(c1)OCCO2 ?
HSF-1 act: -15.0; HSF1 inhib: -5.3

What do the screens show for `O=C(Cc1cccs1)Nc1ccon1`?
HSF-1 act: -17.8; HSF1 inhib: -10.9; S1P3 antagonist: 94.2*; Hsp70 act: -0.4; S1P4 antag: 0.9; S1P4 agonist: 1.1

Results for O=C1C=CC(=O)N1c1ccc(Sc2ccc([N+](=O)[O-])cc2)cc1 ?
HSF-1 act: 81.9*; HSF1 inhib: 41.5; S1P3 antagonist: 2.5; S1P4 antag: -9.9; S1P4 agonist: 0.5

Results for CC(=O)c1cccc(NC(=O)COC(=O)c2ccc(S(C)(=O)=O)c([N+](=O)[O-])c2)c1 ?
HSF-1 act: 48.4; HSF1 inhib: 25.4; S1P3 antagonist: -9.6; Hsp70 act: -0.2; S1P4 antag: -8.1; S1P4 agonist: -1.3

How did COc1cccc2sc(Nc3nc(-c4ccccn4)cs3)nc12 do in these assays?
HSF-1 act: 128.2*; HSF1 inhib: 100.1; S1P3 antagonist: 34.1; Hsp70 act: 4.7; S1P4 antag: 23.7; S1P4 agonist: -2.0

What do the screens show for `Cc1noc(C)c1CSc1nc2sc(C)c(C)c2c(=O)n1-c1ccccc1`?
HSF-1 act: 10.7; HSF1 inhib: 4.5; S1P3 antagonist: -2.8; Hsp70 act: -0.6; S1P4 antag: -11.8; S1P4 agonist: -0.9

How did Cn1c(=O)c2c(nc(N3CCN(c4ccc([N+](=O)[O-])cc4)CC3)n2C)n(C)c1=O do in these assays?
HSF-1 act: -16.8; HSF1 inhib: -8.2; S1P3 antagonist: 6.8; S1P4 antag: -5.6; S1P4 agonist: -1.1

How did N#CCCn1cc(C(=O)O)c(-c2cccs2)n1 do in these assays?
HSF-1 act: 8.7; HSF1 inhib: -1.3; S1P3 antagonist: -14.4; Hsp70 act: -0.3; S1P4 antag: -17.6; S1P4 agonist: -3.1

How did CC(=O)N(C1CC(C)C(C#N)(C#N)C1(C#N)C#N)N(C)C (stereo unspecified) do in these assays?
HSF-1 act: 15.5; HSF1 inhib: -3.4; S1P3 antagonist: 16.4; Hsp70 act: -0.2; S1P4 antag: -18.4; S1P4 agonist: 2.0

Results for Cc1cc2c(cc1S(=O)(=O)CCC(=O)N(C)C1CCCCC1)OCC(=O)N2 ?
HSF-1 act: -12.6; HSF1 inhib: -0.3

Results for O=C1c2cccc3c([N+](=O)[O-])ccc(c23)C(=O)N1c1nccs1 ?
HSF-1 act: 41.3; HSF1 inhib: 20.1; Hsp70 act: 0.0; S1P4 antag: 98.9*; S1P4 agonist: -0.1

How did c1ccc2[nH]c(NCc3ccc4c(c3)OCO4)nc2c1 do in these assays?
HSF-1 act: 54.9*; HSF1 inhib: 21.3; S1P3 antagonist: -6.3; Hsp70 act: -0.2; S1P4 antag: 3.5; S1P4 agonist: 0.1

How did N#Cc1c(N)c(C(=O)c2ccccc2)n2c1CCCC2 do in these assays?
HSF-1 act: -11.1; HSF1 inhib: -11.7; S1P3 antagonist: -6.3; Hsp70 act: -0.2; S1P4 antag: -10.7; S1P4 agonist: -1.1

How did O=C1C=C(Nc2ccccc2C(=O)O)c2ccccc2C1=O do in these assays?
HSF-1 act: 92.9*; HSF1 inhib: 63.9; S1P3 antagonist: -3.1; S1P4 antag: -7.5; S1P4 agonist: -0.3

Results for O=C(Nc1cccc(Cl)c1)N(Cc1nc2ccccc2c(=O)[nH]1)C1CCCC1 ?
HSF-1 act: 54.4*; HSF1 inhib: 17.5; S1P3 antagonist: 17.1; Hsp70 act: -0.3; S1P4 antag: -3.3; S1P4 agonist: -3.5

What do the screens show for `COc1ccc(OCC(O)CNS(=O)(=O)c2ccc(NC(C)=O)cc2)cc1` (stereo unspecified)?
HSF-1 act: -4.6; HSF1 inhib: -5.6

Bioassay records from PubChem BioAssay.
